HT1080NT lethal – qHTS for induction of synthetic lethality in tumor cells producing 2HG: qHTS for the HT-1080-NT fibrosarcoma cell line; HT-1080-NT fibrosarcoma viability, CellTiter-Glo ATP luminescence, 48 h; Potency, µM (top dose mostly 46.1 µM), inactives show at the highest dose activity, negative = less viability, usual class: cytotoxic; 360,000 compounds, 1.6% hits;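 also: NT is the 2HG producing partner of a matched IDH1 knockdown line; potency is read from the fitted curve at half-maximal effect; 0% = DMSO-treated cells and -100% = media-only wells without cells; nearly all actives have a fitted effect of over 55% in size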
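HT-1080-NT fibrosarcoma cells (2HG-overproducing), 750 cells/well in RPMI with 5% FBS, dosed after 2 h and incubated 48 h at 37C. CellTiter-Glo luminescence normalized to DMSO and no-cell wells; concentration-response curves fitted and classed.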
TDP1 cell noCPT – qHTS for Inhibitors of human tyrosyl-DNA phosphodiesterase 1 (TDP1): qHTS in cells in absence of CPT. DT40 Tdp1-/- hTDP1 cells, no CPT, ATP luminescence, 48 h. Potency, µM (top dose mostly 46.2 µM), inactives show at the top dose activity change, negative = growth inhibition, actives largely listed as inhibitors. 420,000 compounds, 15% hits; also: potency is read from the fitted curve at half-maximal effect; nearly all actives have a fitted effect of over 55% in size
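Compound effects on proliferation are scored in DT40 Tdp1-/-;hTDP1 cells in the absence of CPT. ATP levels (CellTiter-Glo luminescence) are recorded after a ≥48 hr, 37 °C incubation.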
IL-1B inflam inh – qHTS for Inhibitors of Inflammasome Signaling: IL-1-beta AlphaLISA Primary Screen | AID 743279, 2014 | 360,000 compounds, 4.7% hits | THP-1 LPS/ATP IL-1B secretion, AlphaLISA, 16 h; hits give low values | activity change, % at 57.5 µM; in the data active = activity change below about -50%; inconclusive = mostly about -30% to -49%
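THP-1 cells pretreated 1 hr with compounds (up to 57.5 uM final), then stimulated with LPS (250 ng/mL final) plus ATP (1.25 mM final); secreted IL-1B measured by AlphaLISA after 16 hr, decreased signal indicating inhibition.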
TDP1 cell CPT – qHTS for Inhibitors of human tyrosyl-DNA phosphodiesterase 1 (TDP1): qHTS in cells in presence of CPT. chicken DT40 Tdp1-/-;hTDP1 cells + 20 nM CPT, ATP luminescence, 48 h. Potency, µM (titrated, usually from 46.2 µM), without a hit: top-dose activity change, negative = growth inhibition, hits mostly inhibitors. 420,000 compounds, 12% hits. AID 686979, 2013; also: potency is read from the fitted curve at half-maximal effect; nearly all actives have a fitted effect of over 55% in size
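Chicken DT40 Tdp1-/- cells complemented with human TDP1, 400 cells/well, exposed to compounds plus 20 nM camptothecin for at least 48 h at 37 C; viability read as ATP content by CellTiter-Glo luminescence.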
HT1080 IDH1KD tx – qHTS for induction of synthetic lethality in tumor cells producing 2HG: qHTS for the HT-1080-IDH1KD cell line; HT-1080 IDH1 knockdown viability, ATP luminescence, 48 h; Potency, µM (doses to about 46.1 µM), for inactives: top-dose activity, negative = toxicity, actives largely listed as cytotoxic; 360,000 compounds, 2% hits;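 also: potency is read from the fitted curve at half-maximal effect; 0% = DMSO wells and -100% = cell-free medium wells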
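Luminescent ATP read-out (CellTiter-Glo, 10 min at room temperature) after 48 h compound exposure at 37 °C gave viability of IDH1-knockdown HT-1080 cells. Activity was normalised to DMSO and cell-free wells, then fitted as concentration-response curves.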
Starred values were filed as active, the others as inactive; ? = inconclusive; . = no result given; [ ] = another dose, or the depositor's remark. An excerpt weighted towards active compounds, which were near 19% of everything screened. Unless noted, calls follow the shape of the dose curve; as a rule, active = well fitted curve in the direction sought with a large enough effect; inconclusive = small, poorly fitted or top-dose-only effect, or another doubt; inactive = no such curve, though single readings can be large; an effect the other way counts as inactive or inconclusive. Unless noted, % is scaled to controls: 0 for no effect and ±100 for the full control effect.

SMILES | HT1080NT lethal | TDP1 cell noCPT | IL-1B inflam inh | TDP1 cell CPT | HT1080 IDH1KD tx
Cc1ccc(NC(=O)c2nc[nH]c2C(=O)NCCCNC(=O)c2[nH]cnc2C(=O)Nc2ccc(C)cc2)cc1 | 17% | ? | -19 | 16µM* | 15%
CC1CC(C)CN(C(=O)CSc2nnc(-c3ccc(Cl)cc3)o2)C1 (stereo not given) | 5% | 18µM* | -17 | ? | -6%
COc1ccc(/C=N/OCC(=O)N=Nc2c(O)[nH]c3ccc(Br)cc23)cc1OC | ? | 23µM* | 40 | 26µM* | -10%
COc1ccc(-c2nnc(SCC(=O)N3CCCc4ccccc43)o2)cc1OC | 2% | ? | 1 | ? | -4%
CC(C)(C)c1ccc(/C=C/C(=O)Nc2ccc(S(N)(=O)=O)cc2)cc1 | . | 8.2µM* | . | 6.5µM* | .
Cn1c(COc2ccc3ccccc3c2)nnc1SCC(=O)OC1CCCCC1 | -5% | -17% | -5 | -29% | -2%
Cc1cc(-n2c(C)cc(C(=O)COc3ccc([N+](=O)[O-])cc3)c2C)no1 | 0% | ? | -11 | ? | -2%
COc1cccc(/C=N/NC(=O)CN(C)S(=O)(=O)c2ccccc2)c1OC | -1% | -19% | 0 | -21% | -5%
CCOC(=O)c1ccc(Nc2nnc3nc(C)cc(C)n23)cc1 | 12% | -7% | -15 | -9% | 8%
CCOc1[nH]c(/N=C/c2ccc(OC)cc2)c(C#N)c1C#N | . | -11% | . | -29% | .
O=c1[nH]c(/C=C/c2ccc(OC(F)F)cc2)nc2c1cnn2-c1ccccc1 | 27% | ? | -56* | ? | 18%
Cc1csc2nc(CNC(=O)C3CC=CCC3C(=O)O)cn12 (stereo not given) | 2% | -1% | 25 | 21% | 0%
CC[C@@H](C)[C@@H]1CN([C@@H](C)CN2CCC[C@H]2CN2C(N)=NC[C@@H]2Cc2ccccc2)C(=N)N1CCCC1CCCC1 | -3% | ? | -63* | ? | 0%
CCOC(=O)c1nc2c(ccc3ccccc32)cc1C | 21% | -9% | . | 14% | 18%
O=C(C[n+]1cccc(Br)c1)c1ccc(F)cc1 | . | 0% | . | -4% | .
CN1CCN(c2ccc(S(=O)(=O)N3CCCCC3)cc2NC(=O)c2ccc3ccccc3c2)CC1 | -16% | ? | -92* | ? | ?
CCOc1ccc(S(=O)(=O)/N=C(\N)c2ccccc2)cc1 | -23% | 12µM* | -11 | 23µM* | -2%
Cc1cc(-c2ccc(/C=N/n3cnnc3)o2)c(C)c([N+](=O)[O-])c1 | 9% | -13% | -71* | -29% | 3%
O=[N+]([O-])c1ccc(Nc2ccc(F)cc2)nc1 | 7% | ? | -11 | ? | 2%
Cc1cc(NC(=O)COC(=O)c2ccccc2[N+](=O)[O-])no1 | 6% | 6% | 23 | 0% | 1%
COc1ccc(CC(=O)Nc2cccc(S(=O)(=O)N3CCCCCC3)c2)cc1OC | -16% | 7.3µM* | -4 | 6.5µM* | -21%
CC[C@]1(O)CC2CN(CCc3c([nH]c4ccccc34)[C@@](C(=O)OC)(c3cc4c(cc3OC)N(C)[C@H]3[C@@](O)(C(=O)OC)[C@H](OC(C)=O)[C@]5(CC)C=CCN6CC[C@]43[C@@H]65)C2)C1 (stereo not given in full) | . | 0.14µM* | . | 0.071µM* | .
COc1cc2c(NC3CCN(C)CC3)nc(N3CCCN(C)CC3)nc2cc1OCCN(C)C | 3% | 11µM* | . | 11µM* | -1%
O=C(Nc1ccc(OC(F)(F)F)cc1)Nc1cccc([N+](=O)[O-])c1 | ? | 4.1µM* | -106* | 2.9µM* | ?
Cc1ccc(CCNC(=O)c2sc3ncccc3c2-n2c(C)ccc2C)cc1 | . | 6.5µM* | . | 12µM* | .
SMILES | HT1080NT lethal | TDP1 cell noCPT | IL-1B inflam inh | TDP1 cell CPT | HT1080 IDH1KD tx
CC(C)c1nc2cccnc2n1C1CCN(C(=O)Cn2cccn2)CC1 | . | -1% | . | -7%[9.04 µM] | .
CCOCCCn1c(SCC(=O)Nc2ccc3[nH]c(=O)[nH]c3c2)nc2ccccc2c1=O | -10% | -15% | -54* | ? | 1%
CCN(CC)CCCC(C)NC(=O)c1cc(=O)c2ccccc2o1 (stereo not given) | 12% | -3% | 9 | 10% | 21%
N#Cc1cnn2ccc(-c3ccc4c(c3)CCC4)nc12 | -7% | -25% | 3 | ? | -4%
O=C(CCCn1c(=O)c2ccccc2n(CC(=O)Nc2cccc(Cl)c2)c1=O)NCc1ccc2c(c1)OCO2 | . | 15µM* | . | ? | .
C=CCN1C(=O)C2C(C(=O)NC3CCCC3)C3C=CC2(O3)C1C(=O)NC1CCCC1 (stereo not given) | 12% | 17% | -2 | -1% | 9%
CC(=O)N1CCc2c(sc3nc(SCC(C)C)n(-c4ccc(C)c(Cl)c4)c(=O)c23)C1 | . | ? | . | 23µM* | .
O=C(COc1ccccc1Cl)Nc1cccc(S(=O)(=O)NC2=NCCCCC2)c1 | -9% | ? | -25 | ? | -19%
CCOC(=O)C1(C)CCCN(C(=O)c2ccc(OC(F)F)cc2)C1 (stereo not given) | 25% | -24% | 19 | -20% | 8%
CCOC(=O)[C@]12CCC=C1N(Cc1ccc3c(c1)OCO3)C(=O)[C@H](CC(=O)N1CCN(C(=O)c3ccco3)CC1)C2 | 12% | -13% | -13 | ? | 4%
CSC1=C(C#N)C(c2ccccc2)C(C(C)=O)=C(C)N1 (stereo not given) | 3% | -2% | 11 | 1% | -3%
COc1ccc(S(=O)(=O)N2CCOC23CCN(S(C)(=O)=O)CC3)cc1 | 15% | -21% | 20 | 3% | 10%
COC(=O)C1=C(C)N(CC2CC2)C(=O)N[C@H]1c1ccc(Br)cc1 | 15% | ? | -16 | 23µM* | -7%
CCCCNC(=O)C1CCN(C(=O)N2CC(C)Oc3ccc(Cl)cc32)CC1 (stereo not given) | . | 21µM* | . | ? | .
Cc1cccc(S(=O)(=O)NC(=O)C2(C)CCN2C(=O)CCC2CCCC2)c1 (stereo not given) | 1% | 16% | 25 | -1% | 9%
O=C(O)c1ccc[nH]c1=S | 24% | -20% | 1 | 4% | 20%
CSc1nc2ccccc2n1Cc1c(Cl)cccc1Cl | -18% | ? | -3 | ? | ?
O=C(CSCc1ccc(Cl)cc1)NCc1ccccn1 | -5% | -18% | -3 | -4% | ?
CCC(NC(=O)c1cc(COc2ccc(Cl)cc2OC)on1)c1ccncc1 (stereo not given) | -3% | ? | -1 | ? | 8%
